This is part of a sample that, as a whole, favours compounds with a hit. Of some 83,000 tested, about 20% had one in any assay.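 The endpoint reported here, percent growth, reads 100 for growth as untreated, 0 for no net growth and -100 for all cells dead.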 A number with no mark means an inactive call. Activity calls are given as the source filed them. How the source made its calls: active means growth percent below 10; inactive means the rest.
Key:
Test in all cases: NCI-60 one-dose screen, 48 h (100 = growth as untreated, 0 = no growth, -100 = all killed)
Conditions in all cases: 10 µM
RPMI-8226 leukemia = tested on: RPMI-8226 leukemia
OVCAR-8 ovarian = tested on: OVCAR-8 ovarian
OVCAR-5 ovarian = tested on: OVCAR-5 ovarian
OVCAR-4 ovarian = tested on: OVCAR-4 ovarian
IGROV1 ovarian = tested on: IGROV1 ovarian
OVCAR-3 ovarian = tested on: OVCAR-3 ovarian
HS 578T breast = tested on: HS 578T breast
NCI/ADR-RES ovarian = tested on: NCI/ADR-RES ovarian
SK-OV-3 ovarian = tested on: SK-OV-3 ovarian

Row | SMILES | growth (RPMI-8226 leukemia) | growth (OVCAR-8 ovarian) | growth (OVCAR-5 ovarian) | growth (OVCAR-4 ovarian) | growth (IGROV1 ovarian) | growth (OVCAR-3 ovarian) | growth (HS 578T breast) | growth (NCI/ADR-RES ovarian) | growth (SK-OV-3 ovarian)
1 | Cc1nc2c(cnn2-c2ccccc2)c(=O)n1-c1ccc(NC(=O)c2ccc(F)cc2)cc1 | 35.2% | 63.7% | 97.9% | 40.1% | 73.5% | 85.4% | 78.7% | 42.8% | 
2 | O=C(Cn1cc(CSc2nnc3oc4ccccc4n23)nn1)Nc1ccc(Br)cc1 | 93.2% | 16% | 91.6% | 87% | 75% | 87% | 20.3% | 51.3% | 53.8%
3 | O=C(N/N=C/c1ccc(B(O)O)o1)c1[nH]c2ccc(Br)cc2c1-c1ccccc1 | 28.2% | 14.1% | 43.5% | 56.1% | 51.8% | 14% | 0.269% (active) | -34.6% (active) | 
4 | Cc1ccc(NC(=O)c2ccc(-n3c(=O)[nH]c4ccccc4c3=O)cc2)cc1 | 133% | 52.9% | 106% | 98.8% | 103% | 90.5% | 78.3% | 80.2% | 82.5%
5 | Cc1ccc(C(C)C)cc1NC(=O)c1ccccc1O | 3.01% (active) | 59.1% | 96.2% | 24.6% | 54.3% | 29.9% | 43% | 29.1% | 44.5%
6 | COc1ccccc1[C@H]1C(C(=O)c2ccc(O)cc2)C2(N[C@@H]1c1ccccc1)C(=O)Nc1ccc(Br)cc12 (stereo partly specified) | 30.3% | 37.5% | 62.7% | 41.1% | 19.2% | -29.1% (active) | 36.3% | 57.7% | 61.4%
7 | CC(=O)Nc1nc(-c2ccc(N3CCN(C)CC3)c(NS(=O)(=O)c3cccc4c(N(C)C)cccc34)c2)cs1 | 6.29% (active) | 76.7% | 83.4% | 68.8% | 84.8% | 78.9% | 41% | 94.8% | 63.9%
8 | CN(CCF)c1ccc(/C=C/C(=O)c2ccc(N)cc2O)cc1 | 62.8% | 70.6% | 90% | 68.8% | 94.3% | 80.8% | 112% | 71.7% | 
9 | O=C(Nc1ccc(OCc2ccccc2)cc1)Nc1ccc(Cl)c(C(F)(F)F)c1 | -30.4% (active) | 2.36% (active) | 18.5% | 11.2% | 19% | 7.77% (active) | -0.0644% (active) | 1.39% (active) | -29.7% (active)
10 | COc1ccc2nc(Cl)c(-c3cc(-c4ccccc4)nc(N)n3)cc2c1 | -27% (active) | -68.4% (active) | 51.4% | 83.7% | 52.5% | 12.1% | 59.3% | -43.1% (active) | 95.1%
11 | CC(=O)Nc1ccc(-c2cn(-c3cccc(C(=O)Nc4cc(C(F)(F)F)cc(C(F)(F)F)c4)c3)nn2)cn1 | -43.7% (active) | -32.8% (active) | -10.6% (active) | -24.6% (active) | -38.4% (active) | -30.9% (active) | -9.63% (active) | 1.76% (active) | 
12 | O=C(O)CCCCCCCCCCN1C(=O)/C(=C/c2cnc(-c3ccc(Cl)cc3)s2)SC1=S | 74.9% | -2.09% (active) | 56.9% | 67% | 23.9% | -15.1% (active) | 58.6% | 11% | 3.51% (active)
13 | CO[C@@H]1CSS[C@H]1Cn1nc(-c2ccc(Oc3ccccc3)cc2)c2c(N)ncnc21 | 34.3% | 82.9% | 82.3% | 67.3% | 80.4% | 104% | 72.6% | 65.8% | 
14 | C=C(c1ccc(OC)c(N)c1)c1cc(C)nc2ccccc12 | 10.9% | 8.32% (active) | 26.3% | 57.8% | 17.1% | -4.17% (active) | 38.9% | -29% (active) | 
15 | O=C1Nc2cc(Cl)ccc2/C1=C/c1cccc(OCc2ccccc2)c1 | -34.7% (active) | -65% (active) | 11.9% | 36.7% | 11.1% | -5.96% (active) | -2.85% (active) | -22.2% (active) | 32%
16 | CC(C)CCSc1nc(NC2CC2)c(C#N)c(-c2ccc(C(C)C)cc2)n1 | 101% | 110% | 111% | 112% | 113% | 117% | 108% | 108% | 96.5%
17 | CN(C)c1cccc2c(S(=O)(=O)Nc3cccc(-c4csc(NC(=O)CCCCCN5CCN(c6cc7c(cc6F)C(=O)N(C6CCC(=O)NC6=O)C7=O)CC5)n4)c3)cccc12 (stereo unspecified) | 50.7% | 94.6% | 105% | 66.6% | 96.3% | 99.8% | 70.4% | 98.4% | 
18 | O=C(Nc1ccc(I)cc1F)c1cc(-c2ccc(F)cc2F)ccc1O | -18.1% (active) | 8.5% (active) | 3.54% (active) | 17.2% | 22.7% | -1.28% (active) | 2.66% (active) | -8.34% (active) | 
19 | Cc1ccc([N+](=O)[O-])c(C(=O)Nc2ccc(-c3ccc4c(c3)NC(=O)/C4=C\c3ccc[nH]3)cc2)c1 | 31.4% | 25.6% | 55% | 34.3% | 53.9% | 41.3% | 67.2% | 38% | 109%
20 | C=C[C@H]1[C@H](O[C@@H]2OC(CO)[C@@H](O)[C@H](O)C2OC(=O)c2c(O)cc(O)cc2-c2cccc(O)c2)OC=C2C(=O)OCC[C@H]21 (stereo partly specified) | 106% | 102% | 100% | 108% | 101% | 112% | 99.7% | 102% | 95.7%
21 | N#Cc1c(-c2ccc(F)cc2)nc(SCc2ccc([N+](=O)[O-])cc2)nc1N1CCOCC1 | 80.3% | 53.1% | 92.1% | 57.2% | 80.5% | 69.7% | 15.6% | 41.6% | 
22 | CCN(CC)CCOc1ccc(C(=C(C)c2ccccc2)c2ccc(OCCN(CC)CC)cc2)cc1 | -35.4% (active) | 25.2% | 24.9% | 13.6% | 34% | -7.71% (active) | -8.15% (active) | 29% | 58%
23 | S=c1nc(-c2ccccc2)cc(-c2cc3ccccc3nc2Cl)[nH]1 | 76.3% | 76.1% | 110% | 91.7% | 82.8% | 76.7% | 57.6% | 49.1% | 75%
24 | CCN1CCN(c2ccc(NC(=O)Nc3ccc4c(c3F)CCN4c3ccnc(C(=O)NC)c3)cc2C(F)(F)F)CC1 | -40.2% (active) | -75.4% (active) | 57.5% | -89.6% (active) | 113% | -85.6% (active) | 68.3% | -67.6% (active) | 
25 | CC(C)NC(=O)c1cc(-c2ccc(NC(=O)Nc3ccc(N4CCN(C)CC4)c(C(F)(F)F)c3)cc2)nc2cccnc12 | -37.5% (active) | -81.4% (active) | -99.5% (active) | -87.8% (active) | -86.9% (active) | -84.9% (active) | -42.1% (active) | -61.7% (active) | -93.1% (active)
26 | CC(=C(c1ccc(OCCN2CCCCCC2)cc1)c1ccc(OCCN2CCCCCC2)cc1)c1ccc(Cl)cc1 | -63.6% (active) | -95.3% (active) | -100% (active) | -96.3% (active) | -94.1% (active) | -92.6% (active) | -48% (active) | -97.7% (active) | -100% (active)
27 | O=S(=O)(c1ccc(Cl)cc1)c1nc(-c2ccccc2)oc1S(=O)(=O)c1ccc(Cl)cc1 | 36.3% | 81.5% | 101% | 92.8% | 91.7% | 89.1% | 87.4% | 81.2% | 94%
28 | O=C(CS(=O)(=O)c1oc(-c2ccc(Cl)cc2)nc1S(=O)(=O)c1ccc(Cl)cc1)N1CCOCC1 | -9.59% (active) | 28.3% | 38.3% | -8.45% (active) | 73.5% | 6.83% (active) | 76% | 28.2% | 92.8%
29 | CNC(=O)c1cccc(N2CCc3c2ccc(NC(=O)Nc2ccc(N4CCN(C)CC4)c(C(F)(F)F)c2)c3F)c1 | -41.1% (active) | -83.4% (active) | -85.1% (active) | -86.1% (active) | -91.7% (active) | -80% (active) | -1.44% (active) | -79.2% (active) | 45.3%

Source: PubChem BioAssay (NCI)
